Assay [1] deals with Luciferin 4-monooxygenase (Photinus pyralis) (UniProt P08659). Description: Biochemical firefly luciferase enzyme assay for NPC (AID 624030).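 Further: purified P. pyralis luciferase at 10 nM with luciferin and ATP substrate; 0% = DMSO and -100% = full luciferase inhibition by PTC124 control; nearly all actives have a fitted effect of over 70% in size.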 An outline of the steps:
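Direct inhibition of firefly luciferase enzyme (10 nM final, 50 mM Tris Acetate) assessed by luminescence within 5 minutes. Percent activity scaled between DMSO and PTC124 positive control, with concentration-effect curves classified by fit quality and response.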

In a further assay the test system is AS120. Briefly: qHTS profiling for inhibitors of Plasmodium falciparum proliferation (AID 504749).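 Further: 0% = DMSO vehicle and full inhibition = artemisinin control; nearly all actives have a fitted effect of over 60% in size.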 Conditions: P. falciparum in erythrocytes, SYBR Green DNA, 72 h; series mostly up to 28.7 µM. An outline of the steps:
(§1)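 SYBR Green fluorescence of parasite DNA, read after lysis and overnight dark incubation, measured growth over 72 h in erythrocyte culture at 0.3% parasitemia and 2.5% hematocrit. Data normalised to DMSO and 0.29 uM artemisinin, with plate-drift correction.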

The subject of another assay is ATS189. The assay is described as above. Conditions: P. falciparum in erythrocytes, SYBR Green DNA, 72 h; series mostly up to 28.7 µM. The procedure, abridged:
as §1

A further assay has as its system CP192. The assay is described as above. Conditions: P. falciparum in erythrocytes, SYBR Green DNA, 72 h; series mostly up to 28.7 µM. An outline of the steps:
as §1

The next assay relates to CP203. The assay is described as above. To be noted: P. falciparum in erythrocytes, SYBR Green DNA, 72 h; series mostly up to 28.7 µM. The procedure, abridged: as §1
The next assay has as its system CP247. The assay is described as above. Conditions: P. falciparum in erythrocytes, SYBR Green DNA, 72 h; series mostly up to 28.7 µM. An outline of the steps: as §1
For the next assay, the system named is DFO2036. The description is as above. To be noted: P. falciparum in erythrocytes, SYBR Green DNA, 72 h; series mostly up to 28.7 µM. An outline of the steps: as §1
A further assay relates to PC49. The description is as above. Conditions: P. falciparum in erythrocytes, SYBR Green DNA, 72 h; series mostly up to 28.7 µM. An outline of the steps:
as §1

Assay [2] has as its target Estrogen receptor (Homo sapiens) (UniProt P03372). Description: qHTS assay for small molecule antagonists of estrogen receptor alpha signaling (AID 588513; active means well fitted curve in the direction sought with a large enough effect in the signal ratio, with a control signal flat, not every such curve was filed as active; the % refers to the signal ratio; further: on the % scale 0 is the no-effect control and ±100 the full control effect). An outline of the steps:
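Antagonist mode: inhibition of 0.5 nM 17-beta-estradiol-driven beta-lactamase reporter in HEK 293 ER-alpha-UAS-bla cells, 18 h at 37C, CCF4 readout after 2 h at RT. Normalised to estradiol and DMSO; titration fitted to Hill.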

Assay [3] shares this target. Description: qHTS assay for small molecule agonists of estrogen receptor alpha signaling (AID 588514; calls by dose curve;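 further: 0% = vehicle only and 100% = reference agonist; nearly all actives have a fitted effect of over 70% in size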). An outline of the steps:
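Efficacy is expressed against 20 nM 17-beta-estradiol (100%) and DMSO basal (0%); EC50 from Hill equation. Assay: beta-lactamase reporter in ER-alpha-UAS-bla HEK 293 cells, 18 h compound incubation, CCF4 detection.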

Assay [4] concerns the target Glucocorticoid receptor (Homo sapiens) (UniProt P04150). Briefly: qHTS assay for small molecule antagonists of glucocorticoid receptor signaling (AID 588533; active means well fitted inhibition curve with a large enough effect in the signal ratio, with a control signal flat, not every such curve was filed as active; the % refers to the signal ratio;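 further: cells stimulated with 2 nM dexamethasone as agonist; on the % scale 0 is the no-effect control and ±100 the full control effect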). An outline of the steps:
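Antagonist-mode qHTS: compound titrations added to GRE-bla HeLa cells, then dexamethasone 2 nM final; 18 h, 37 C. CCF4 FRET fluorescence normalized to dexamethasone and DMSO; IC50 from Hill fit.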

Assay [5] deals with Peroxisome proliferator-activated receptor delta (Homo sapiens) (UniProt Q03181). Description: qHTS assay for small molecule agonists of peroxisome proliferator-activated receptor delta signaling (AID 588534; calls by dose curve;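 further: 0% = DMSO basal wells and 100% = positive control agonist at 10 µM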). The procedure, abridged:
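Agonist-mode qHTS; reporter cells, 5 hrs 37 C pre-incubation; compound titration, 18 hrs 37 C; CCF4 dye, 2 hrs RT; fluorescence read. EC50/efficacy via Hill fit.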

In assay [6] the target is Peroxisome proliferator-activated receptor gamma (Homo sapiens) (UniProt P37231). Description: qHTS assay for small molecule agonists of peroxisome proliferator-activated receptor gamma signaling (AID 588536; active means well fitted curve in the direction sought with a large enough effect in the signal ratio, with a control signal flat, not every such curve was filed as active; the % refers to the signal ratio;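 further: 0% = DMSO basal wells and 100% = rosiglitazone at 2 µM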). The procedure, abridged: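 Beta-lactamase reporter read-out: CCF4 fluorescence (ex 405, em 460/530 nm) after 2 h at RT. HEK293 GeneBLAzer cells were treated for 16 h at 37 C. Hill fits gave EC50 and efficacy versus 2 uM rosiglitazone (100%) and DMSO (0%).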
Peroxisome proliferator-activated receptor gamma (Homo sapiens), sequence (P37231 whole entry, looked up): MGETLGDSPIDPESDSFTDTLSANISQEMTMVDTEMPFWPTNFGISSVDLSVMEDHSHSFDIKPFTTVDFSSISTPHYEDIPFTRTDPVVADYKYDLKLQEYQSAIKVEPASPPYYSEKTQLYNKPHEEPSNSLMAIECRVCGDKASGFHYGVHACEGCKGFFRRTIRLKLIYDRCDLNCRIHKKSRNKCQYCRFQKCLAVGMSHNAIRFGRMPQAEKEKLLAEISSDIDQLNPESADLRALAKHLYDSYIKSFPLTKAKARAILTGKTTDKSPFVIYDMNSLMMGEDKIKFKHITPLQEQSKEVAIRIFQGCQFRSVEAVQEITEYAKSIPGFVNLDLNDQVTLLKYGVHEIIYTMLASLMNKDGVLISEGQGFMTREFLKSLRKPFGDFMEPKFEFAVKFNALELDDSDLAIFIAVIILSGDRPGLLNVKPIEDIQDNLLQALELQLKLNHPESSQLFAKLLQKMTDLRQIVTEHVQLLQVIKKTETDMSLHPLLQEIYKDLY

Assay [7] deals with Vitamin D3 receptor (Homo sapiens) (UniProt P11473). Briefly: qHTS assay for small molecule agonists of vitamin D receptor signaling (AID 588543; calls by dose curve;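 further: 0% = DMSO basal and 100% = reference agonist control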). The procedure, abridged:
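Agonist-mode beta-lactamase reporter: HEK293T VDR-UAS-bla cells in charcoal-stripped 2% FBS, compound series 16 h 37 C, CCF4 2 h RT. EC50 from Hill fit, scaled against DMSO and 50 nM calcitriol control.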

The nature of assay [8]: qHTS assay for small molecule activators of the p53 signaling pathway (AID 651743; active means well fitted activation curve with a large enough effect in the signal ratio, not every such curve was filed as active; the % refers to the signal ratio; further: % of control where 0% means no effect). To be noted: HCT-116 p53RE-bla, beta-lactamase FRET ratio, 16 h; activation: hits give high values. The procedure, abridged:
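After 16 hours compound treatment at 37 C, HCT-116 cells stably expressing p53RE-driven beta-lactamase were loaded with LiveBLAzer B/G FRET substrate for 2 hours at room temperature. Fluorescence intensity served as the p53 activation read-out.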

The nature of assay [9]: qHTS assay for environmental chemicals that activate the Aryl hydrocarbon Receptor (AhR) signaling pathway (AID 651777). Further: % of control where 0% means no effect; nearly all actives have a fitted effect of over 15% in size. To be noted: 1A2-DRE human hepatoma cells, luciferase, 24 h; activation: hits give high values. The procedure, abridged: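 Human hepatoma 1A2-DRE cells stably carrying a DRE/CYP1A2 promoter–luciferase reporter, 1,200 cells/well, exposed to compound 24 hr at 37 C. Luciferase read by One-Glo luminescence after 30 min at room temperature; increased signal marks AhR activation.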

A short description of assay [10]: qHTS assay for small molecule agonists of the antioxidant response element (ARE) signaling pathway measured by Nrf2-dependant transcriptional activity (AID 720636; active means well fitted curve in the direction sought with a large enough effect in the repeat runs; an effect the other way counts as inactive or inconclusive; further: % of control where 0% means no effect). The procedure, abridged:
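ARE-luc HepG2 cells carrying an Nrf2-responsive luciferase reporter, in medium with 1% dialyzed FBS, exposed to compound for 16 hr at 37 C, 5% CO2. Luminescence read 30 min after ONE-Glo addition.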

Assay [11] addresses Thyroid hormone receptor beta (Homo sapiens) (UniProt P10828). Description: qHTS assay for small molecule agonists of thyroid hormone receptor beta signaling (AID 588545; calls by dose curve;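 further: 0% = DMSO only and 100% = 10 nM T3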). The procedure, abridged: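 Stimulation of a TR-driven beta-lactamase reporter was quantified in GripTite HEK 293 cells. Compound series ran for 18 hrs; curves were normalized to T3 and DMSO controls and fitted to yield EC50.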

Assay [12] shares this target. Briefly: qHTS assay for small molecule antagonists of thyroid hormone receptor beta signaling (AID 588547; active means well fitted inhibition curve with a large enough effect in the signal ratio, with a control signal flat, not every such curve was filed as active; the % refers to the signal ratio;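 further: cells stimulated with 0.4 nM T3 agonist during compound exposure; on the % scale 0 is the no-effect control and ±100 the full control effect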). Conditions: TR-UAS-bla HEK293, beta-lactamase ratio, antagonist mode, 18 h. The procedure, abridged:
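Inhibition of T3-driven (0.4nM final) beta-lactamase reporter activity was measured over 0.59 nM to 92 uM compound after 18 h at 37 C. The cells were GripTite HEK293 TR-UAS-bla in charcoal/dextran-stripped serum, with CCF4 ratio read-out and IC50 from Hill fits.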

Assay [13] can be described thus: qHTS assay for small molecule agonists of the antioxidant response element (ARE) signaling pathway (AID 651741; active means well fitted activation curve with a large enough effect in the signal ratio; the % refers to the signal ratio; further: potency means the concentration at half of the fitted maximal effect; on activation: % of control where 0% means no effect). An outline of the steps:
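Beta-lactamase reporter under ARE control in HepG2 cells, 2,000 per well, was induced by 16 h compound treatment at 37 C. Read-out was fluorescence from LiveBLAzer B/G FRET substrate after 2 h at room temperature.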

Values joined by “and” are separate entries in the source; they are usually repeats but may differ in a detail not shown here. Equal values may be shown once. Records with an inconclusive call do not appear. A number with no mark means an inactive call. Active and inactive are the calls of the source. Unless noted, the call rests on the fitted dose curve; in most records, active means well fitted curve in the direction sought with a large enough effect; inconclusive means small, poorly fitted or top-dose-only effect, or another doubt; inactive means no such curve, though single readings can be large; an effect the other way counts as inactive or inconclusive.

Thyroid hormone receptor beta (Homo sapiens), sequence (P10828 whole entry, looked up): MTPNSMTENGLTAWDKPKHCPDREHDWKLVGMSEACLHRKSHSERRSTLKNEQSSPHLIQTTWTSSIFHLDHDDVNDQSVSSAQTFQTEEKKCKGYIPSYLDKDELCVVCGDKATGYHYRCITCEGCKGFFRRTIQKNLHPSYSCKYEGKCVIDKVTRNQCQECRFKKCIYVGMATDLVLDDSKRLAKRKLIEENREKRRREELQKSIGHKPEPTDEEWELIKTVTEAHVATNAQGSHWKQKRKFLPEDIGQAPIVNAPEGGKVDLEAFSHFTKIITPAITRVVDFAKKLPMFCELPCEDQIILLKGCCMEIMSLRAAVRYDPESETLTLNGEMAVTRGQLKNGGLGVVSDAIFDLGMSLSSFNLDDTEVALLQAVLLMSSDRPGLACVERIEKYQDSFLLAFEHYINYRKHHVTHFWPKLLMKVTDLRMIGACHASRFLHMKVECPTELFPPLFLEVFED
Estrogen receptor (Homo sapiens), sequence (P03372 whole entry, looked up): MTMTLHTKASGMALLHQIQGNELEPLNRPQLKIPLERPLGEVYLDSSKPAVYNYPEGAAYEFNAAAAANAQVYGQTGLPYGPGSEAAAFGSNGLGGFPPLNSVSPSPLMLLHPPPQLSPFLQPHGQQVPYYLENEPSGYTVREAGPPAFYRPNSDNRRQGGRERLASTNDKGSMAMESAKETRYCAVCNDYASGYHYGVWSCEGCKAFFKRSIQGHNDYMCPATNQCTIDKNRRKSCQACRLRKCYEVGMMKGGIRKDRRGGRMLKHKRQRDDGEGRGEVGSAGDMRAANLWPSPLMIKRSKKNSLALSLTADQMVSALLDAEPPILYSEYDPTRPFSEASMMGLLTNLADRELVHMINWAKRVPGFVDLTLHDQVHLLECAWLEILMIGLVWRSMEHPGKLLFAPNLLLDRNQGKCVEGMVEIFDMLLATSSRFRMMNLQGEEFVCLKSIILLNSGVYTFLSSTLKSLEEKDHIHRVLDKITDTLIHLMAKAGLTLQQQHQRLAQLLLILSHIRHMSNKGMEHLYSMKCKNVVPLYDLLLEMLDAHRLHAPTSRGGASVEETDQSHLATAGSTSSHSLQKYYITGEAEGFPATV
Peroxisome proliferator-activated receptor delta (Homo sapiens), sequence (Q03181 whole entry, looked up): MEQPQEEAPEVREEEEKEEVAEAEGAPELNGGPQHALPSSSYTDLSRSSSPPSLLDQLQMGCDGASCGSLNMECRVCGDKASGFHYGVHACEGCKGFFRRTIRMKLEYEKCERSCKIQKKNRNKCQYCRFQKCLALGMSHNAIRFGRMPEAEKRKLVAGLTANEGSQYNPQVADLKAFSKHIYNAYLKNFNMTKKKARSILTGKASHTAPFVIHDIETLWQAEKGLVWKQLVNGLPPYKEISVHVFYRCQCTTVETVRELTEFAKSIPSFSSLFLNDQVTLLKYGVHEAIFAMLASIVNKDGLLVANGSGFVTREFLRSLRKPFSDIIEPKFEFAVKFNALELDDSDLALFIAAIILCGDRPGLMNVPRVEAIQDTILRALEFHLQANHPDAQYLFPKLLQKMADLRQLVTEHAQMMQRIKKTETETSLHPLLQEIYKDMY
Glucocorticoid receptor (Homo sapiens), sequence (P04150 whole entry, looked up): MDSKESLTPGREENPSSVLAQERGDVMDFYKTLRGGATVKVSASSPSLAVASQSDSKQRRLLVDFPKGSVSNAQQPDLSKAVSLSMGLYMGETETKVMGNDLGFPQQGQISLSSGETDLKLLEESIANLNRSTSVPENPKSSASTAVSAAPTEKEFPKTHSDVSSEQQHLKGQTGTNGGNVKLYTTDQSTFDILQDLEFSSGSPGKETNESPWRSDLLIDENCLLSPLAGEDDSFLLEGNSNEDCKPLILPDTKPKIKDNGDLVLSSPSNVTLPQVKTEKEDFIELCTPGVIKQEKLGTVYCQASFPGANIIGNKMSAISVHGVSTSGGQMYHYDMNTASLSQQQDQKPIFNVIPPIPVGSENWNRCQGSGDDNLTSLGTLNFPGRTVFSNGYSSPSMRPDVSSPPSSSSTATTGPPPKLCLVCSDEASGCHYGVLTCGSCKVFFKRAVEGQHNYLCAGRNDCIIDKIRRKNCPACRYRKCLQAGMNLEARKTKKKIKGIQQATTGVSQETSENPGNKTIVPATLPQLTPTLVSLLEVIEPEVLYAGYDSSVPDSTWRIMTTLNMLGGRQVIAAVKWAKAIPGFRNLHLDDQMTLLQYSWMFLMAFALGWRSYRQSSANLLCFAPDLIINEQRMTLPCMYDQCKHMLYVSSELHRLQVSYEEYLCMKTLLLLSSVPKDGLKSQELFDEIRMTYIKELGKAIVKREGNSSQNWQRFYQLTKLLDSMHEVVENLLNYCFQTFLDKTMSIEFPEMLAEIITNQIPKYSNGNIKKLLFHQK
Vitamin D3 receptor (Homo sapiens), sequence (P11473 whole entry, looked up): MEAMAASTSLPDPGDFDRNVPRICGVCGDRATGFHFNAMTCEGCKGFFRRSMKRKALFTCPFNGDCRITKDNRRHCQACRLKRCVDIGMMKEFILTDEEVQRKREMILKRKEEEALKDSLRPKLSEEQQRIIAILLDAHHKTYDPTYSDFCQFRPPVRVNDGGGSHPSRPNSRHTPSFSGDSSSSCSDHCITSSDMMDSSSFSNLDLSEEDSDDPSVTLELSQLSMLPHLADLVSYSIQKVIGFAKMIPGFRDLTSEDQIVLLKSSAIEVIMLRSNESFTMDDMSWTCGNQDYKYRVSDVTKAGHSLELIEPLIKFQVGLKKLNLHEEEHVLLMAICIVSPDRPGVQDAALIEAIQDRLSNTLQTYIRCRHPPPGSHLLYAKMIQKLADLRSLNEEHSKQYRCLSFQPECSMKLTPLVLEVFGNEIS
Luciferin 4-monooxygenase (Photinus pyralis), sequence (P08659 whole entry, looked up): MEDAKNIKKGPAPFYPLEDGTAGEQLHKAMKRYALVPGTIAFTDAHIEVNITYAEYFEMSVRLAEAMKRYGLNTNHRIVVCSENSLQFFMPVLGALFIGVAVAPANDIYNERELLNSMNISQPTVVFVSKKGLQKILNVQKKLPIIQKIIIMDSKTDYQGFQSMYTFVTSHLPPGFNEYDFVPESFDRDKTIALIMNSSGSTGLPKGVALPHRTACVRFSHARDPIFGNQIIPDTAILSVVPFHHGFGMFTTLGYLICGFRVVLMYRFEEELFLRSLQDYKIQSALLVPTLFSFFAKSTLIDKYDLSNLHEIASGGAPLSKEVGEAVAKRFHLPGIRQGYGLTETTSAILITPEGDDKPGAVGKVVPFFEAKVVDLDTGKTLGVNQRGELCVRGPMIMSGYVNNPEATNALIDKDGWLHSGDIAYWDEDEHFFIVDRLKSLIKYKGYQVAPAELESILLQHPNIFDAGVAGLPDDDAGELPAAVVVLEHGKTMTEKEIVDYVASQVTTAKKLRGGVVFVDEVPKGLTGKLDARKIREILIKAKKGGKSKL

Turning to `COc1cc2c(cc1OC)[C@@]13CCN4CC5=CCOC6CC(=O)N2C1[C@H]6[C@@H]5C[C@@H]43` (stereo partly specified), the Potency result (in assay [1]; with AS120; in the assay with ATS189; in the assay with CP192; in the assay with CP203; with CP247) was “inactive” throughout. Further, the Potency entry in the assay with DFO2036 and with PC49 was “inactive” throughout.

Regarding `CNC(=O)Oc1cccc2c1OC(C)(C)O2`, the Potency entry in assay [2], in assay [3] and in assay [4] was “inactive” in each case. The compound was called inactive in assay [5], in assay [6], in assay [7] and in [10]. Moreover, the activation in [8] is 0.009%; in [9], 1.33%.

With `O=c1ccc2cc(O[C@H]3O[C@@H](CO)[C@@H](O)[C@@H](O)[C@@H]3O)c(O)cc2o1`, the Potency result (in [1]; with AS120; in the assay on ATS189; with CP192; in the assay on CP203; with CP247) was “inactive” throughout. In addition, the Potency entry in the assay on DFO2036 and in the assay with PC49 was “inactive” in each case.

With `CC([C@H](O)c1ccccc1)N(C)C` (stereo partly specified), the Potency result (in assay [1]; in the assay on AS120; in the assay with ATS189; in the assay with CP192; in the assay on CP203; in the assay with CP247) was “inactive” throughout. The Potency entry with DFO2036 and in the assay with PC49 was “inactive” each time.

For the compound `N#Cc1c(Cl)cccc1Cl`, the Potency entry in assay [2], in assay [3], in assay [4] and in assay [13] was “inactive” throughout. Also, the result in assay [5], in assay [6], in assay [11] and in assay [10] was inactive. In addition, the activity change % (negative = inhibition) in [12] was -4.17%. Also, the activation in [8] was -3.69%; in assay [9] it was -0.167%.

Take `CNc1ccc(C(=O)CC(O)CCC(C)C2OC(=O)CC(O)CC(=O)CC(O)CC(O)CC(O)CC(O)CC3(O)CC(O)C(C(=O)OC)C(CC(O[C@@H]4OC(C)C(O)C(N)C4O)/C=C/C=C/C=C/C=C/C=C/C=C/C=C/C2C)O3)cc1` (stereo partly specified): the Potency result (in assay [1]; in the assay on AS120; with ATS189; in the assay on CP192; with CP203; with CP247) was “inactive” each time. The Potency result in the assay on DFO2036 and in the assay on PC49 was “inactive” throughout.

For `COP(N)(=O)SC` (stereo unspecified), the Potency entry in [2], in assay [3], in [4] and in assay [13] was “inactive” in each case. Moreover, the compound was called inactive in assay [5], in [6], in [11] and in assay [10]. Also, in assay [12], the activity change % (negative = inhibition) is 12.1% and -8.42%. Besides, the activation in [8] is 0.404% and 2.15%; in assay [9] it was -0.0851% and 1.26%.

With `CC(C)OC(=O)Nc1cccc(Cl)c1`, the Potency result in [3] and in [13] was “inactive” each time. Further, the compound was called inactive in assay [5], in assay [6], in assay [7] and in assay [11]. Besides, the activity change % (negative = inhibition) in assay [12] was 12.8%. For the same compound, the activation in assay [8] was 1.93%.

For `O=C(O)COc1cc(Cl)c(Cl)cc1Cl`, the Potency result in assay [4] is “inactive”. The call in [7] and in assay [10] was inactive. In addition, in [12], the activity change % (negative = inhibition) was 7.44%. The activation in [9] was 0.686%.

For the compound `COc1nc(NC(C)C)nc(NC(C)C)n1`, the Potency result in assay [2], in assay [3], in assay [4] and in [13] was “inactive” in each case. The result in assay [5], in [6], in [7], in assay [11] and in [10] was inactive. Also, in assay [12], the activity change % (negative = inhibition) is 0.677%. Moreover, the activation in assay [8] is -5.88%; in assay [9], -1.56%.

For `CNC(C)[C@@H](O)c1ccccc1` (stereo partly specified), the Potency result (in assay [1]; in the assay with AS120; in the assay with ATS189; with CP192; in the assay with CP203; with CP247) was “inactive” throughout. The Potency entry with DFO2036 and in the assay with PC49 was “inactive” in each case.

Turning to `CCc1cccc(C)c1N(C(=O)CCl)C(C)COC` (stereo unspecified), the compound was classed as inactive in assay [7]. Further, the Potency in [13] is 24.3 µM (active). The activation in assay [8] is -2.17%; in [9], -0.315%.

As to `CNC(=O)CSP(=S)(OC)OC`, the Potency result in [2], in [3] and in assay [13] was “inactive” in each case. In addition, the compound was classed as inactive in assay [5], in assay [6], in assay [7], in assay [11] and in [10]. Further, in [12], the activity change % (negative = inhibition) is -15.4% and 6.49%. Moreover, the activation in [9] was 0.301% and 4.06%.

As for `CC(C)CC(CN)CC(=O)O` (stereo unspecified), in assay [1], the Potency entry was “inactive”.

Regarding `CC(C)N1C(=O)c2ccccc2NS1(=O)=O`, the Potency entry in assay [2], in [3], in assay [4] and in [13] was “inactive” throughout. The call in assay [5], in assay [6], in assay [11] and in assay [10] was inactive. In addition, in [12], the activity change % (negative = inhibition) was -1.01%. Moreover, in assay [8], the activation is 2.08%.

These data come from PubChem BioAssay (NCATS).
